Data: PubChem BioAssay (NCATS)
Results filed as inconclusive are left out. Activity calls are given as the source filed them. Calls come from the whole dose curve; as a rule, active = well fitted curve in the direction sought with a large enough effect; inconclusive = small, poorly fitted or top-dose-only effect, or another doubt; inactive = no such curve, though single readings can be large; an effect the other way counts as inactive or inconclusive.

What was measured:
[1] = BET inhibitor-based combinations targeting novel dependencies in MECOM-rearranged (r) AML: SET-2 cell line (AID 2202231); settings: SET-2 AML cells viability, CellTiter-Glo luminescence, 48 h; viability: hits give low values, concentration not given here; note: nearly all actives have a fitted effect of over 35% in size;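 for viability: plate controls were DMSO treated cells for no effect and wells without cells for full effect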
Procedure, shortened: (§1)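 Here, 11-point titrations of each agent were applied to 500 seeded cells and incubated 48 hr; CellTiter-Glo signal, scaled against DMSO and empty wells, was integrated as AUC, then Z-scored within the individual line.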

[2] = BET inhibitor-based combinations targeting novel dependencies in MECOM-rearranged (r) AML: OCI-AML3 cell line (AID 2202232); settings: Potency: OCI-AML3 viability; note: nearly all actives have a fitted effect of over 35% in size;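 for viability (% of control): series mostly up to about 46 µM; plate controls were DMSO vehicle wells for no effect and wells without cells for full effect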
Procedure, shortened: as §1

[3] = BET inhibitor-based combinations targeting novel dependencies in MECOM-rearranged (r) AML: MV-4-11 cell line (AID 2202233); note: nearly all actives have a fitted effect of over 45% in size;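 for viability, % of control: plate controls were DMSO for no effect and blank wells for full effect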
Procedure, shortened: (§2)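 Normalized to DMSO and empty-well controls, the luminescence data from CellTiter-Glo after 48 hr drug exposure were fitted across 11 concentrations. Reported metrics are area under the dose-response curve and its Z-transformed form.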

[4] = BET inhibitor-based combinations targeting novel dependencies in MECOM-rearranged (r) AML: UCSD-AML1 cell line (AID 2202235); note: nearly all actives have a fitted effect of over 40% in size;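 for viability (% of control): series mostly up to about 46 µM; plate controls were DMSO vehicle wells for no effect and blank wells for full effect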
Procedure, shortened: as §2

[5] = BET inhibitor-based combinations targeting novel dependencies in MECOM-rearranged (r) AML: AML-191 cell line (AID 2202236; note: nearly all actives have a fitted effect of over 35% in size;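 for viability (% of control): plate controls were vehicle wells for no effect and wells without cells for full effect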)
Procedure, shortened: as §1

[6] = BET inhibitor-based combinations targeting novel dependencies in MECOM-rearranged (r) AML: AML-194 cell line (AID 2202237; note: nearly all actives have a fitted effect of over 40% in size;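 for viability (% of control): plate controls were vehicle wells for no effect and wells without cells for full effect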)
Procedure, shortened: as §1
Potency is the fitted concentration of half-maximal effect.

COc1cc2c(cc1OC)CN(CCc1ccc(-n3nnc(-c4cc(OC)c(OC)cc4NC(=O)c4cc(=O)c5ccccc5o4)n3)cc1)CC2
inactive: viability [1] 116% | viability (% of control) [2] 94.2% [at 0.315 µM] | viability, % of control [3] 93.2% [at 0.315 µM] | viability (% of control) [4] 106% [at 0.315 µM] | viability (% of control) [5] 99.1% [at 0.315 µM] | viability (% of control) [6] 95.7% [at 0.315 µM]

Cc1ccc(S(=O)(=O)Nc2cc(-c3ccc(C#N)s3)ccc2C)cc1
active: Potency [1] 74.2 nM | Potency [2] 93.4 nM | Potency [3] 105 nM | Potency [4] 66.1 nM | Potency [5] 74.2 nM | Potency [6] 83.3 nM

C[C@]12CCC3=C4CCC(=O)C=C4CC[C@H]3[C@@H]1CC[C@@]2(O)CC#N
inactive: viability [1] 108% | Potency [2] | Potency [3] | Potency [4] | Potency [5] | Potency [6]

COc1cc2nccc(Oc3ccc(NC(=O)c4cn(C(C)C)c(=O)n(-c5ccc(F)cc5)c4=O)cc3F)c2cc1OC
inactive: viability [1] 113% | Potency [2] | Potency [4] | Potency [6]
active: Potency [3] 468 nM

Nc1nc(F)nc2c1ncn2[C@@H]1O[C@H](COP(=O)(O)O)[C@@H](O)[C@@H]1O
active: Potency [1] 3720 nM | Potency [2] 20900 nM | Potency [3] 11800 nM | Potency [4] 1180 nM | Potency [5] 3320 nM | Potency [6] 4170 nM

CC[C@]12C=CCN3CC[C@@]4(c5cc([C@@]6(C(=O)OC)CC7C[C@@H](C(C)(F)F)CN(Cc8c6[nH]c6ccccc86)C7)c(OC)cc5N(C)[C@H]4[C@@](O)(C(=O)OC)[C@@H]1OC(C)=O)[C@@H]32 (some centres undefined)
active: Potency [1] 1660 nM | Potency [2] 296 nM | Potency [3] 417 nM | Potency [4] 468 nM | Potency [5] 372 nM | Potency [6] 332 nM

CC(C)n1c(=O)cc(N[C@@H](C)c2ccccc2)[nH]c1=O
active: Potency [3] 14800 nM
inactive: viability [1] 110% | Potency [2] | Potency [4] | Potency [5]

CN1CCN(c2ccc3nc(-c4c(N)c5c(F)cccc5[nH]c4=O)[nH]c3c2)CC1
active: Potency [1] 4170 nM | Potency [2] 4680 nM | Potency [3] 59 nM | Potency [4] 3320 nM | Potency [5] 1860 nM | Potency [6] 1860 nM

Cc1c(-c2cnccn2)ssc1=S
inactive: viability [1] 94.7% | Potency [4] | Potency [5]
active: Potency [2] 2950 nM | Potency [3] 3720 nM

CCCCc1ccc2nc(NC(=O)OC)[nH]c2c1
active: Potency [1] 263 nM | Potency [2] 148 nM | Potency [3] 186 nM | Potency [4] 118 nM | Potency [5] 118 nM | Potency [6] 105 nM

CN(C)CCCN=c1c2ccccc2n(C)c2[nH]c(=O)n(C)c(=O)c12
active: Potency [1] 23500 nM | Potency [2] 18600 nM | Potency [3] 9340 nM | Potency [4] 26300 nM | Potency [5] 18600 nM

O=c1[nH]c(=O)n([C@H]2C[C@H](O)[C@@H](CO)O2)cc1C(F)(F)F
active: Potency [1] 5900 nM | Potency [2] 1660 nM | Potency [3] 1050 nM | Potency [4] 1480 nM | Potency [5] 1320 nM | Potency [6] 4680 nM

CCc1cc2c(c(OCC(F)(F)F)c(C(=O)NC3CCN(C(=O)CO)CC3)n2C)c(=O)n1CC(=O)c1ccccc1
inactive: viability [1] 103% | Potency [2] | Potency [3] | Potency [4] | Potency [5] | Potency [6]

C=C1/C(=C/C=C2\CCCC3(C)[C@@H]([C@H](C)/C=C/C=C/C(O)(CC)CC)CC[C@@H]23)C[C@@H](O)C[C@@H]1O (some centres undefined)
active: Potency [2] 16600 nM | Potency [3] 5250 nM | Potency [5] 26300 nM
inactive: viability [1] 89.5% | Potency [4]

COc1ccc2c(c1OC)C(=O)OC2[C@H]1c2c(cc3c(c2OC)OCO3)CCN1C (some centres undefined)
active: Potency [1] 16600 nM | Potency [2] 20900 nM | Potency [3] 18600 nM | Potency [5] 13200 nM | Potency [6] 20900 nM
inactive: Potency [4]

CC(C)(C)c1[nH]cnc1/C=c1\[nH]c(=O)/c(=C/c2ccccc2)[nH]c1=O
active: Potency [1] 83.3 nM | Potency [2] 74.2 nM | Potency [3] 83.3 nM | Potency [4] 59 nM | Potency [5] 59 nM | Potency [6] 74.2 nM

CCNCCS(=O)(=O)NC[C@@]1(c2ccccc2)SC(NC(=O)C(C)(C)C)=NN1C(=O)C(C)(C)C
active: Potency [1] 118 nM | Potency [2] 4.2 nM | Potency [3] 4.2 nM | Potency [4] 4.7 nM | Potency [5] 20.9 nM

CC1(C)OC2=C(C(=O)c3ccccc3C2=O)[C@H](NCc2ccccc2)[C@@H]1O
active: Potency [1] 6610 nM | Potency [2] 11800 nM | Potency [3] 8330 nM | Potency [4] 9340 nM | Potency [5] 7420 nM | Potency [6] 7420 nM

CCCCCCCCCCCC(CC1OC(=O)C1CCCCCC)OC(=O)C(CC(C)C)NC=O (centres undefined)
active: Potency [3] 742 nM
inactive: viability [1] 98.6% | Potency [2] | Potency [4] | Potency [5] | Potency [6]

Nc1nc(=S)c2[nH]cnc2[nH]1
active: Potency [1] 742 nM | Potency [2] 417 nM | Potency [3] 296 nM | Potency [4] 2950 nM | Potency [5] 833 nM | Potency [6] 3720 nM
